# Rows were chosen to be rich in hits. Some 5.2% of all compounds tested hit in one or more screens of this group.
# PLK1 PBD inh = qHTS for Inhibitors of PLK1-PDB (polo-like kinase 1 - polo-box domain): Primary Screen | Plk1 PBD binding of FITC phosphopeptide, fluorescence polarization | Potency, µM, for inactives: max response, negative = inhibition, usual class: inhibitors | AID 720504, 2013 | Serine/threonine-protein kinase PLK1 (Homo sapiens), P53350 | 360,000 tested, 2.8% active; further: series mostly up to about 57 µM; nearly all actives have a fitted effect of over 65% in size
# VDR inh = Inhibitors of the vitamin D receptor (VDR): qHTS; Vitamin D3 receptor (Homo sapiens), P11473; VDR-SRC2-3 peptide fluorescence polarization, 2 h; Potency, µM, for the others: max response, negative = inhibition, actives largely listed as inhibitors; 400,000 tested, 0.93% active; AID 504847, 2011
# Target sequence (P11473 whole entry, looked up): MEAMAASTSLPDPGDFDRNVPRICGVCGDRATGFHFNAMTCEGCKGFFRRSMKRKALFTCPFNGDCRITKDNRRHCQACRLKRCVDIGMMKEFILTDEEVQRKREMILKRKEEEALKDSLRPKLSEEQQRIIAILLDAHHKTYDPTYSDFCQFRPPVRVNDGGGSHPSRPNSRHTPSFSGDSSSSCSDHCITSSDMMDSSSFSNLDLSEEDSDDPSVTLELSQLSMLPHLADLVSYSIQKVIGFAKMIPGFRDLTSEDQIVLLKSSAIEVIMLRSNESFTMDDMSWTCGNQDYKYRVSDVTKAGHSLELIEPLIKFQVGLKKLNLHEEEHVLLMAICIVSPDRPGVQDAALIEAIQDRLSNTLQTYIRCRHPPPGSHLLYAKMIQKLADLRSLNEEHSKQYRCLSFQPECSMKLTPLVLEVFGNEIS
#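 Compounds are added to VDR with labelled SRC2-3 coactivator peptide and held 2 h at room temperature. Inhibition of the VDR–peptide interaction is then read as a change in fluorescence polarization.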
# mIDH1 inhibitor = qHTS for Inhibitors of mutant isocitrate dehydrogenase 1 (IDH1): qHTS | IDH1-R132H enzyme, NADPH consumption, diaphorase/resazurin fluorescence | Potency, µM (top dose mostly 76.6 µM), for inactives: at the top dose activity change, negative = inhibition, most hits filed as inhibitors | 390,000 tested, 0.093% active | AID 602179, 2012; further: nearly all actives have a fitted effect of over 65% in size
#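 IDH1-R132H (0.5 ug/mL dispensed) in pH 7.5 Tris buffer was preincubated 30 min with compound, then given a substrate mix of 0.016 mM NADPH and 2 mM alpha-KG for 80 min at room temperature; remaining NADPH was read by diaphorase/resazurin fluorescence.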
# rTrxR1 inhibitor = qHTS Assay for Inhibitors of Mammalian Selenoprotein Thioredoxin Reductase 1 (TrxR1): qHTS; AID 588453, 2011; Thioredoxin reductase 1, cytoplasmic (Rattus norvegicus), O89049; Potency, µM (top dose mostly 114 µM), inactives show at the highest dose activity change, negative = inhibition, usual class: inhibitors; recombinant rTrxR1, NADPH fluorescence consumption, selenite substrate; 390,000 tested, 1% active; further: nearly all actives have a fitted effect of over 65% in size
#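 Rat TrxR1 (90 nM in the dispensed reagent) was pre-reduced with 400 uM NADPH for 5 min at room temperature, then incubated with compound for 15 min. After 400 uM selenite was added, NADPH fluorescence (Ex 340/Em 450 nm) was followed for 8 min.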
# Sfp PPTase inh = qHTS Assay for Inhibitors of Bacillus subtilis Sfp phosphopantetheinyl transferase (PPTase) | 4'-phosphopantetheinyl transferase ffp (Bacillus subtilis), Q9F4F7 | Biochemical Sfp PPTase activity, qHTS | Potency, µM, without a hit: largest response in the series, negative = inhibition, actives largely listed as inhibitors | 310,000 tested, 3.5% active | AID 1490, 2009;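 further: the enzyme is Sfp with the accession as filed and its product quenches rhodamine fluorescence; 0% = enzyme reaction without inhibitor and -100% = no enzyme wells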
#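 With Hepes-Na pH 7.6 buffer containing 10 mM MgCl2, Sfp (15 nM) modified BHQ-2-YbbR (12.5 uM) using rhodamine-CoA (5 uM). Two reads 30 minutes apart at 525/598 nm yielded each well's rate.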
# TrxR1 substrate = qHTS Assay for Substrates of Mammalian Selenoprotein Thioredoxin Reductase 1 (TrxR1): qHTS; Potency, µM (titrated, usually from 114 µM), inactives show at the top dose activity change, negative = substrate turnover; Thioredoxin reductase 1, cytoplasmic (Rattus norvegicus), O89049; purified TrxR1 substrate turnover, NADPH consumption readout; 390,000 tested, 0.01% active; further: nearly all actives have a fitted effect of over 50% in size
#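 Rat TrxR1, dispensed at 90 nM, was prereduced with 400 uM NADPH (final) for 5 min at ~22 deg C, then incubated with compound 15 min before 400 uM selenite. A first-read NADPH fluorescence drop versus no-compound background flagged substrates.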
# * marks the source's active call; other numbers are inactive results; u = inconclusive; x = no result given; [ ] = dose if it differs, or a comment. The call rests on the fitted dose curve; in most records, active means well fitted curve in the direction sought with a large enough effect; inconclusive means small, poorly fitted or top-dose-only effect, or another doubt; inactive means no such curve, though single readings can be large; an effect the other way counts as inactive or inconclusive. Unless noted, on the % scale 0 is the no-effect control and ±100 the full control effect; potency means the concentration at half of the fitted maximal effect.
SMILES,PLK1 PBD inh,VDR inh,mIDH1 inhibitor,rTrxR1 inhibitor,Sfp PPTase inh,TrxR1 substrate
COc1ccc(/C=N/Nc2nncn2N)cc1Br,-20%,22µM*,16%,22%[57.1 µM],-16%,-11%
CC(=O)c1ccc(OCc2cc(C(=O)N(C)Cc3ccccn3)no2)cc1,-18%,-22%,-1%,50µM*,11%,2%
CCOC(=O)N1CCc2c(sc(NC(=O)c3ccc(Cl)s3)c2C(N)=O)C1,x,x,x,x,50µM*,x
COc1ccc(NC(=O)CC2SC(=NCC3CCCO3)NC2=O)cc1 (stereo not drawn),-7%,-12%,0%,24%,7%,1%
COc1ccc(C)cc1S(=O)(=O)N1CCC(C)CC1,-9%,-6%,7%,10%[57.1 µM],20%,5%[57.1 µM]
O=C(O)c1ccc(/C=N/NC(=O)C(O)(c2ccccc2)c2ccccc2)cc1,5%,10%,-5%,7%,5%,-3%
O=C(c1cccs1)N(Cc1cccnc1)c1nc2ccc(F)cc2s1,x,12%,13%,11%[57.1 µM],x,3%[57.1 µM]
COc1ccc(/C=C/C(=O)c2ccc(OC)cc2OC)c(OC)c1,-5%,-2%,4%,-8%,-16%,-11%
CC(/C=N/n1c(COc2ccccc2)n[nH]c1=S)=C\c1ccco1,21µM*,-18%,5%,-15%[57.1 µM],-12%,4%[57.1 µM]
CCC(=O)Nc1c(S(=O)(=O)c2ccccc2)c2nc3ccccc3nc2n1C(C)c1ccccc1 (stereo not drawn),-14%,-13%,-7%,-15%,-2%,46%
O=C(NCc1cccs1)Nc1cccs1,-23%,13%,2%,-15%,18µM*,-1%
Cc1ccc(NC(=S)NNC(=S)NCc2ccccc2)cc1,30µM*,50µM*,-3%,u,56µM*,-7%
c1nc(NCCN2CCOCC2)c2cc(-c3ccoc3)ccc2n1,x,45µM*,x,x,34%,x
CCCN(Cc1ccc(N(C)C)cc1)CC1CC1,-6%,-4%,5%,17%,89µM*,9%
CC(=O)C1=C(O)C(=O)N(CCNCCO)C1c1ccccc1 (stereo not drawn),1%,9%,5%,-25%,3%,-10%
NC(=O)c1c(NC(=O)CN2CCCC2)sc2c1CCCC2,3µM*,u,-2%,-42%,-12%,0%[57.1 µM]
O=C1CCN(S(=O)(=O)c2ccccc2)C2CCCCC12 (stereo not drawn),u,-20%,4%,14%[57.1 µM],11%,7%
COc1c(O)cc2c(c1O)[C@@H]1O[C@H](CO)[C@@H](O)[C@H](O)[C@H]1OC2=O,8%,-13%,1%,1%,18%,-1%
CC(C)=CCC/C(C)=C/CO/N=C1/[C@H]2O[C@@H]2[C@@H](O)[C@H]2[C@H]1CCn1c(=O)n(-c3ccccc3)c(=O)n12,x,x,x,x,9%,x
CN(C)CC1CCC/C(=C/c2ccc(Cl)cc2)C1=O (stereo not drawn),6µM*,79µM*,3%,u,x,10%[57.1 µM]
O=c1c2ccccc2sn1-c1ccc(S(=O)(=O)N2CCOCC2)cc1,x,u,x,50%,x,3%
COc1ccc(/C=C/c2c(-c3ccc(OC)cc3)oc3ccccc23)cc1,-12%,5%,10%,45µM*,-11%,57%
CCOC(=O)CNC(=O)c1sc2ncnc(N3CCc4ccccc4C3)c2c1C,-11%,3%,0%,-18%,-22%,-7%
CNC(=S)Nc1ccc(C(N)=O)cc1,-4%,-5%,3%,-10%,79µM*,-1%
CC(C(=O)N(C)C1CCS(=O)(=O)C1)N1C(=O)/C(=C/c2ccco2)SC1=S (stereo not drawn),u,-20%,-8%,-22%[57.1 µM],-26%,1%[57.1 µM]

# Compound activity (PubChem BioAssay)
